From PubChem BioAssay (EPA / NIEHS)
Records with an inconclusive call do not appear. Active and inactive are the calls of the source. The calls were made as follows, unless noted: active = hit-call score of the fitted dose curve at least 0.9, where 1 is the maximum; inactive = score below 0.9.

Key:
[1] = CCTE_Shafer_MEA_acute_burst_percentage_std: CCTE's Neural Acute Assay for Standard Deviation of Burst Percentage, Shafer Lab (AID 2284018);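 also: fitted in the negative direction so actives lower burst percentage SD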
Method in brief: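 Rat primary cortical neurons on 48-well MEAs, DIV 13 or 15, 37 C. 40-min baseline then 40-min recording with compound (0.03-40 uM); well-level SD of per-electrode burst spike percentage, expressed as percent change from baseline.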

[2] = CCTE_Shafer_MEA_acute_per_network_burst_spike_number_mean: CCTE's Neural Acute Assay for Average Number of Spikes in a Network Burst, Shafer Lab (AID 2284019);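 as to AC50: curve fitted for loss of signal so actives reduce spikes per network burst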
Method in brief: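 Rat cortical cultures, DIV 13/15; spike threshold 8x rms noise, 300-5000 Hz band-pass, 12.5 kHz sampling; wells need >/= 10 active electrodes. Compound 0.03-40 uM, 40 min, 37 C; % change vs own baseline, DMSO negative control.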

[3] = CCTE_Shafer_MEA_acute_per_network_burst_spike_number_std: CCTE's Neural Acute Assay for Standard Deviation of Number of Spikes in a Network Burst, Shafer Lab (AID 2284020);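 also: fitted for decrease in spike-number SD versus DMSO so actives lower it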
Method in brief: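 Rat cortical cultures, DIV 13/15, 37 C; 20-min stabilisation, 40-min baseline, compound 0.03-40 uM, 40-min re-record. Spikes detected at 8x rms noise (300-5000 Hz band-pass). Readout: % change from baseline in per-burst spike-number SD.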

[4] = CCTE_Shafer_MEA_acute_per_network_burst_electrodes_number_mean: CCTE's Neural Acute Assay for Mean Number of Electrodes in a Network Burst, Shafer Lab (AID 2284021);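 also: curves fitted for decreases only so hits reduce electrodes per burst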
Method in brief: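 Cultures of rat cortex neurons were exposed on DIV 13 or 15 to compounds at 0.03-40 uM in at least three wells each. Activity over 40 min before and 40 min after exposure at 37 C gave the percent change in electrodes per network burst.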

[5] = CCTE_Shafer_MEA_acute_network_burst_percentage: CCTE's Neural Acute Assay for Percentage of Network Bursts, Shafer Lab (AID 2284022);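 also: curves fitted for loss so actives lower network burst percentage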
Method in brief: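 Cortical neurons from rat were grown over microelectrode arrays and used on day 13 or 15 in vitro. Wells with at least 10 active electrodes received test chemical at 0.03-40 uM. Activity during 40 min of exposure was compared with the preceding 40-min baseline.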

[6] = CCTE_Shafer_MEA_acute_cross_correlation_HWHM: CCTE's Neural Acute Assay for Cross Correlation at Half Width at Half Maximum, Shafer Lab (AID 2284026);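 also: percent change per well from pre-dose baseline in spike cross-correlogram half width; hits are a decrease in cross-correlogram half width relative to DMSO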
Method in brief: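 Primary cortex (rat), MEA, DIV 13/15; compound 0.03-40 uM; 40 min pre + 40 min post at 37 C; spike threshold 8x rms; wells need ≥10 active electrodes; endpoint = % change in cross-correlogram HWHM vs baseline, DMSO negative control.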

[7] = CCTE_Shafer_MEA_acute_synchrony_index: CCTE's Neural Acute Assay for Synchrony, Shafer Lab (AID 2284027);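 also: network synchrony index of spontaneous spiking in primary rat cortical neurons on MEAs; fitted for loss of signal so actives lower synchrony relative to DMSO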
Method in brief: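 Plates equilibrated 20 min at 37 C, baseline recorded 40 min, compound (0.03-40 uM) added, then 40 min more recorded. Cells: primary rat cortical neurons, DIV 13 or 15. Per-well synchrony index change analysed in negative direction against DMSO.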

[8] = CCTE_Deisenroth_AIME_96WELL_CTox_Active: Cytotoxicity Assessment (CTOX) in CCTE's 96-well Estrogen Receptor Transactivation Assay with AIME metabolic competence (metabolism positive), Deisenroth Lab (AID 2284028; active = hit-call score of the fitted dose curve at least 0.9, where 1 is the maximum)
Method in brief: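 Cytotoxicity in VM7Luc4E2 breast cells after 24 h exposure to medium from a 2 h metabolic pre-incubation with induced rat hepatic S9 in alginate microspheres; fluorescent live-cell protease readout, 10-point series 0.002–200 uM, n=4.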

[9] = target: Estrogen receptor (Homo sapiens) (UniProt P03372); assay: CCTE_Deisenroth_AIME_96WELL_LUC_Active: CCTE's 96-well Estrogen Receptor Transactivation Assay with AIME metabolic competence (ERTA luciferase; metabolism positive), Deisenroth Lab (AID 2284023; active = hit-call score of the fitted dose curve at least 0.9, where 1 is the maximum)
Method in brief: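 Metabolism-positive mode: induced rat hepatic S9 in alginate microspheres conditions test solutions (0.002 - 200 uM, 10 points) for 2 hours. VM7Luc4E2 ER luciferase reporter cells then exposed 24 h; positive-direction fit against 17beta-estradiol, n=4 typical.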

[10] = target: Estrogen receptor (Homo sapiens) (UniProt P03372); assay: CCTE_Deisenroth_AIME_96WELL_LUC_Inactive: CCTE's 96-well Estrogen Receptor Transactivation Assay without AIME metabolic competence (ERTA luciferase; metabolism negative), Deisenroth Lab (AID 2284025; active = hit-call score of the fitted dose curve at least 0.9, where 1 is the maximum)
Method in brief: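 Metabolism-negative arm: chemicals (0.002–200 uM, 10 points) incubated 2 h with alginate-water microspheres, then medium moved onto VM7Luc4E2 cells for 24 h luciferase read-out. Positive direction vs 17beta-estradiol; n≥4 experiments.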

Measured: AC50

Chain of Estrogen receptor (Homo sapiens) (P03372 whole entry, looked up): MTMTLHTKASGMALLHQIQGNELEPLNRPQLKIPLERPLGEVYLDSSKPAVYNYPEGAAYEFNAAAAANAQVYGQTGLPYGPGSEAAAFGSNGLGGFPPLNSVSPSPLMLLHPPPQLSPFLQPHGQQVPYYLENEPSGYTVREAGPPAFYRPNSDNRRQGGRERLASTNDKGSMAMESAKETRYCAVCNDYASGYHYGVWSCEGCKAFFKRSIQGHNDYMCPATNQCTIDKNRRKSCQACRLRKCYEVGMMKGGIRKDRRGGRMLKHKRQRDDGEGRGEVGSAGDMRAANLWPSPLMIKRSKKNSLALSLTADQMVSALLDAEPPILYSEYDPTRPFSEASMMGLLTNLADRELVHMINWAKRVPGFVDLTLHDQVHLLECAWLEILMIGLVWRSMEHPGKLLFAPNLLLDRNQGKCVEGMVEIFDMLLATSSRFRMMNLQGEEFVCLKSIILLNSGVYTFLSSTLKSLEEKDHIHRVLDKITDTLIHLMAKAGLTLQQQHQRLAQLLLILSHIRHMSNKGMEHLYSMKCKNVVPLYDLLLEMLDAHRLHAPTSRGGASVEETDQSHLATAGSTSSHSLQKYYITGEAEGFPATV

COc1ccc(S(=O)(=O)N2C(=O)[C@@](c3ccccc3OC)(N3C[C@H](O)C[C@H]3C(=O)N(C)C)c3cc(Cl)ccc32)c(OC)c1
not listed: [8] | [9] | [10]
inactive: all other assays above

C=CCc1ccc(O)c(OC)c1
active: [5] 31.1 µM | [7] 20 µM
inactive: [1] | [2] | [3] | [4] | [6]

Nc1nc(N)c2nc(CNc3ccc(C(=O)N[C@@H](CCC(=O)O)C(=O)O)cc3)cnc2n1
not listed: [8] | [9] | [10]
inactive: all other assays above

CN1CCCC1=O
not listed: [8] | [9] | [10]
inactive: all other assays above

CCCc1cc(=O)[nH]c(=S)[nH]1
not listed: [8] | [9] | [10]
inactive: all other assays above

Nc1ccc2c(c1)C(=O)c1ccccc1C2=O
not listed: [8] | [9] | [10]
inactive: all other assays above

COc1cccc2c1C(=O)c1c(O)c3c(c(O)c1C2=O)C[C@@](O)(C(=O)CO)C[C@@H]3O[C@H]1C[C@H](N)[C@H](O)[C@H](C)O1
active: [8] 51.6 µM

CNCc1cc(F)ccc1Oc1ccc(Cl)c(Cl)c1
inactive: [1] | [4] | [5] | [6] | [7]
active: [2] 32.6 µM | [3] 31.7 µM

CC(=O)Oc1ccccc1C(=O)O
not listed: [8] | [9] | [10]
inactive: all other assays above

Nc1ccccc1N
not listed: [8] | [9] | [10]
inactive: all other assays above

O=C(O)CCCCC(=O)O
not listed: [8] | [9] | [10]
inactive: all other assays above

CCCCCCCCCCO
inactive: [1] | [2] | [3] | [4] | [5]
active: [6] 20 µM | [7] 20 µM

CCOC(=O)C(C)(C)Oc1ccc(Cl)cc1
not listed: [8] | [9] | [10]
inactive: all other assays above

C=CCOC(=O)c1ccccc1C(=O)OCC=C
active: [1] 20 µM
not listed: [8] | [9] | [10]
inactive: all other assays above

NCC1(Cc2noc(=O)[nH]2)CCCCC1
not listed: [8] | [9] | [10]
inactive: all other assays above

NS(=O)(=O)c1cc2c(cc1Cl)NCNS2(=O)=O
not listed: [8] | [9] | [10]
inactive: all other assays above

Cc1ccc2ncccc2c1
not listed: [8] | [9] | [10]
inactive: all other assays above

Clc1cc(Cl)c(Cl)cc1Cl
not listed: [8] | [9] | [10]
inactive: all other assays above

Cc1ccc(C(C)C)c(O)c1
not listed: [8] | [9] | [10]
inactive: all other assays above

FC(F)(F)C(F)(F)C(F)(F)C(F)(F)C(F)(F)C(F)(F)CCI
not listed: [8] | [9] | [10]
inactive: all other assays above

Cc1ccc(C)c(O)c1C
active: [1] 29.3 µM | [6] 33.9 µM | [7] 31.6 µM
inactive: [2] | [3] | [4] | [5]

CC(=O)C(C)=CC1C(C)=CCCC1(C)C (configuration not stated)
active: [7] 20 µM
not listed: [8] | [9] | [10]
inactive: all other assays above

c1cc(-c2ccncc2)ccn1
not listed: [8] | [9] | [10]
inactive: all other assays above

CN[C@H]1CC[C@@H](c2ccc(Cl)c(Cl)c2)c2ccc(S(N)(=O)=O)cc21
active: [3] 20 µM | [4] 29.9 µM | [5] 31 µM | [7] 32 µM
inactive: [1] | [2] | [6]

CCCCCCCCCCCCCCCCCC(=O)O
inactive: [1] | [2] | [3] | [5] | [6] | [7]

COc1ccc2c(c1)c(CC(=O)O)c(C)n2C(=O)c1ccc(Cl)cc1
not listed: [8] | [9] | [10]
inactive: all other assays above

CC(C)(C)c1cc(O)c(C(C)(C)C)cc1O
active: [2] 4.33 µM | [3] 30.7 µM | [6] 31.7 µM
inactive: [1] | [4] | [5] | [7]

COc1cc(/C=C/C(=O)CC(=O)/C=C/c2ccc(O)c(OC)c2)ccc1O
inactive: [9] | [10]
active: [8] 63 µM

C[Si]1(C)O[Si](C)(C)O[Si](C)(C)O[Si](C)(C)O1
not listed: [8] | [9] | [10]
inactive: all other assays above
